The results in this text go back to PubChem BioAssay (NCI).

About 83,000 compounds went through this panel and 20% of them were active in at least one assay; those are over-represented in the sample as a whole.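 Results are percent growth after 48 hours of single-concentration exposure. 100 means growth as in untreated cells, lower positive values show inhibition; negative values down to -100 show cell death.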 A number with no mark means an inactive call. Activity calls are given as the source filed them. Rule for the calls: active = growth percent below 10; inactive = the rest.

Assay in all cases: NCI-60 one-dose screen, 48 h (100 = growth as untreated, 0 = no growth, -100 = all killed)
What all share (conditions): 10 µM unless noted

Experiment [1] deals with HCT-15 colon.
Experiment [2] deals with HT29 colon.
Experiment [3] has as its system SNB-75 CNS.
The subject of experiment [4] is SNB-19 CNS.
For experiment [5], the system named is U251 CNS.
Experiment [6] has as its system PC-3 prostate.
For experiment [7], the system named is SK-MEL-5 melanoma.
Experiment [8] concerns UACC-62 melanoma.
The subject of experiment [9] is LOX IMVI melanoma.
For experiment [10], the system named is SK-MEL-28 melanoma.

With `COCc1nc(NS(=O)(=O)c2ccc(N)cc2)nc(C)c1Br`, the growth is 97.7% in experiment [1]; 88.6% in [2]; 89.4% in experiment [3]; 108% in [4]; 103% in [5]; 101% in [6]. The growth in experiment [7] was 102%; in [8], 101%; in [9], 94.1%; in experiment [10], 105%.
For `CC(C)[C@@H]1C=C2CC[C@H]3[C@](C)(CN)CCC[C@]3(C)[C@H]2CC1`, the growth is 44.5% in experiment [1]; -34.1% (active) in experiment [2]; 64.8% in experiment [3]; 104% in [4]; 14% in experiment [5]; 69.6% in experiment [6]. In addition, the growth is 69.3% in experiment [7], 86.3% in experiment [8], 43.6% in experiment [9] and -82.1% (active) in experiment [10].
For the compound `CCOC(=O)c1ccc2c(c1)[n+](=O)c(C(=O)c1ccc3ccccc3c1)c(C(F)(F)F)n2[O-]`, the growth in experiment [1] is -96.1% (active); in experiment [2], -97.4% (active); in experiment [3] it was -100% (active); in experiment [4], -85.5% (active); in experiment [5], -100% (active); in experiment [6], -99.2% (active). The growth in experiment [7] was -100% (active); in experiment [8], -97.2% (active); in experiment [9], -97.5% (active); in experiment [10] it was -96.3% (active).
Regarding `CCCNCCC(C)=O`, the growth in experiment [1] is 111%; in experiment [2] it was 98.1%; in experiment [3], 107%; in [4], 97.1%; in experiment [5] it was 68.8%; in experiment [6], 97.1%. For the same compound, the growth is 115% in experiment [7], 98% in [8], 94.5% in experiment [9] and 108% in experiment [10].
Take `Clc1nnc2c3ccccc3ccn12`: the growth in experiment [1] was 99.9%; in experiment [2], 113%; in experiment [3], 82.2%; in experiment [4] it was 110%; in experiment [5] it was 102%; in experiment [6], 93%. In addition, the growth in [7] was 97.7%; in [8] it was 102%; in experiment [9], 109%; in experiment [10], 119%.
In the case of `CCCCCCCOc1cccc(/C=C2\N=C3SCCCN3C2=O)c1`, the growth in experiment [1] was 87.5%; in [2], 88.9%; in experiment [3] it was 91.2%; in [4], 92.8%; in [5], 91.1%; in experiment [6], 85.3%. Moreover, the growth in experiment [7] is 90.1%; in [8], 79.6%; in [9] it was 96.2%; in experiment [10], 100%.
Turning to `CCOC(=O)Nc1ccc2nc(N3CCCCCC3)sc2c1`, the growth in experiment [1] is 24.7%; in experiment [2] it was 6.49% (active); in experiment [3], -8.82% (active); in [4], 33.6%; in [5] it was 22.8%; in experiment [6] it was 25%. The growth in experiment [7] is 11.5%; in [8], 26%; in experiment [9] it was 44.4%; in experiment [10], 42.6%.
Turning to `CCCCCCCCCCCCNC(=O)N[C@H](C(=O)N[C@H]1/C=C/CCNC(=O)/C=C/[C@H](C)NC1=O)C(C)C`, the growth is 27.9% in [1]; 11.8% in experiment [2]; -94.9% (active) in experiment [3]; -25.8% (active) in experiment [4]; -95.3% (active) in experiment [5]; -24% (active) in experiment [6]. For the same compound, the growth in experiment [7] is -100% (active); in experiment [8], -88.8% (active); in experiment [9] it was -89.2% (active); in experiment [10], -70.2% (active).
Turning to `Fc1cc(-c2cnc3nonc3n2)c(Cl)cc1Cl`, the growth in experiment [1] is 51%; in experiment [2], 87.9%; in [3], 99.9%; in [4] it was 90.4%; in experiment [5] it was 109%; in [6] it was 85.3%. Besides, the growth in experiment [7] is 98.3%; in [8], 82.3%; in experiment [9], 101%; in experiment [10], 91.8%.
`CCN(CC)c1ccc(/C=N/NC(=O)c2ccc(S(C)(=O)=O)cc2)c(O)c1`: the growth in [1] is 28.5%; in experiment [2], 21.8%; in experiment [3], 55.2%; in [4], 32%; in [5], 20.6%; in experiment [6], 49.2%. In addition, the growth is -2.99% (active) in [7], -18.5% (active) in [8], 9.68% (active) in experiment [9] and 27.2% in [10].
Take `COc1ccc(Cl)cc1Nc1nc(C(F)(F)F)ccc1C(=O)NN`: the growth in experiment [1] is 15.8%; in experiment [2], 31.4%; in experiment [3], 15%; in experiment [4] it was 41.7%; in experiment [5], 18.4%; in [6], 17.2%. The growth is 77.5% in [7], 9.62% (active) in [8], 5.37% (active) in experiment [9] and 13.4% in experiment [10].
For the compound `ClC1=NC(Cl)C(Cl)=N/C1=N\c1ncn[nH]1` (stereo not given), the growth in experiment [1] is -71.9% (active); in experiment [2] it was -62.8% (active); in experiment [3], 68.9%; in [4], 111%; in [5] it was -50.5% (active); in [6], 20.3%. For the same compound, the growth was 74.1% in experiment [7], 83.6% in experiment [8], -50.7% (active) in experiment [9] and 15.1% in experiment [10].
On to `COC(=O)OC1C(O[C@H]2C[C@H]3[C@@H]4CC=C5C[C@@H](O)CC[C@]5(C)[C@H]4CC[C@]3(C)[C@H]2[C@H](C)C(=O)CCC(C)C)OCC(O)C1OC1OCC(O)C(O)C1OC(=O)c1ccc(OC)cc1` (stereo not given in full), for which the growth in experiment [1] was -40.9% (active); in experiment [2] it was 4.87% (active); in [3], 0.635% (active); in experiment [4] it was 8.46% (active); in [5], -18.5% (active); in experiment [6], -18.8% (active). Also, the growth in experiment [7] was -71.5% (active); in experiment [8] it was -29% (active); in [9] it was -38.7% (active); in experiment [10], -55.3% (active).
